For test [1], the system named is CRL-7250. The test is described as follows: Cytotoxic Profiling of Annotated Libraries Using Quantitative High-Throughput Screening (AID 1296008). Further: potency means the concentration at half of the fitted maximal effect. On max response: on the % scale 0 is the no-effect control and ±100 the full control effect. Particulars: Five cell lines viability, CellTiter-Glo ATP luminescence, 48-72 h; max response: hits give low values. The gist of the method:
(§1)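 Compounds were pin-transferred onto cells and incubated 48 or 72 hr at 37 degree Celsius, 95% humidity. CellTiter-Glo was added, plates sat 10 min at room temperature, then ATP-coupled luminescence was imaged as the viability read-out.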
For orientation: In ATP-based viability assays light output follows the ATP content of the culture.

The subject of test [2] is KB-3-1. Described as above. Particulars: Five cell lines viability, CellTiter-Glo ATP luminescence, 48-72 h; max response: hits give low values. The method in brief:
as §1

Test [3] deals with NIH3T3. The description is as above. Particulars: Five cell lines viability, CellTiter-Glo ATP luminescence, 48-72 h; max response: hits give low values. The gist of the method:
as §1

Test [4] concerns HaCat. The test is described as above. Particulars: Five cell lines viability, CellTiter-Glo ATP luminescence, 48-72 h; max response: hits give low values. The gist of the method:
as §1

For test [5], the system named is MCC-13. The test can be described thus: qHTS assay to identify novel small-molecules to repurpose for Merkel cell carcinoma treatment (AID 1296009). Particulars: MCC and control cell lines, CellTiter-Glo viability, 72 h; series mostly up to 46 µM. The gist of the method:
(§2)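 Cells exposed to NPC (8-point) and MIPE (11-point) compound dilutions for 72 hr at 37 degree celsius; viability read by CellTiter-Glo luminescence, normalized to no-cell and DMSO in-plate controls.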
(In general: In qHTS, concentration-response curves come from the screen itself.)

In test [6] the test system is HEK293. The test is described as follows: Cytotoxic Profiling of Annotated Libraries Using Quantitative High-Throughput Screening (AID 1296008). Further: potency means the concentration at half of the fitted maximal effect. On max response: on the % scale 0 is the no-effect control and ±100 the full control effect. Particulars: Five cell lines viability, CellTiter-Glo ATP luminescence, 48-72 h; max response: hits give low values. The gist of the method:
as §1

The subject of test [7] is HACAT. The test is described as follows: qHTS assay to identify novel small-molecules to repurpose for Merkel cell carcinoma treatment (AID 1296009). Particulars: MCC and control cell lines, CellTiter-Glo viability, 72 h; at 44.8 µM (top of the series) unless noted. The method in brief: as §2
The test system of test [8] is TAB165. The test can be described thus: qHTS profiling for inhibitors of Plasmodium falciparum proliferation (AID 504749). Further: potency means the concentration at half of the fitted maximal effect. Particulars: P. falciparum in erythrocytes, SYBR Green DNA, 72 h; series mostly up to 28.7 µM. The gist of the method:
(§3)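 P. falciparum-infected erythrocytes (0.3% parasitemia, 2.5% hematocrit final) were exposed to compounds for 72 h at 37 C in 5% CO2, then lysed with SYBR Green buffer overnight at room temperature; parasite DNA fluorescence was normalized to artemisinin and DMSO controls.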

Test [9] concerns W2. The test is described as above. Particulars: P. falciparum in erythrocytes, SYBR Green DNA, 72 h; series mostly up to 28.7 µM. The method in brief:
as §3

The subject of test [10] is HEK293T. The test can be described thus: qHTS assay to identify novel small-molecules to repurpose for Merkel cell carcinoma treatment (AID 1296009). Particulars: MCC and control cell lines, CellTiter-Glo viability, 72 h; at 44.8 µM (top of the series). The method in brief:
as §2

Several values for one entry are separate records, joined by “and”; a condition that tells them apart may be missing. Equal entries are not always repeated. Results filed as inconclusive are left out. Some structures have more than one record in an assay (separate samples or runs), and their calls can disagree. Unmarked numbers belong to inactive results. Activity calls are given as the source filed them. The call rests on the fitted dose curve; in most records, active means well fitted inhibition curve with a large enough effect; inconclusive means small, poorly fitted or top-dose-only effect; inactive means flat fitted curve, though single readings scatter.
Further: nearly all actives have a fitted effect of over 60% in size.

As to `COc1cc2nccc(Oc3ccc(NC(=O)NC4CC4)c(Cl)c3)c2cc1C(N)=O`, the Potency in [1] is 0.92 µM (active); in test [3], 14.8 µM (active) and 4.11 µM (active). For the same molecule, in test [2], the molecule was called inactive.
Turning to `O=C(C1CC1)N1CC[C@@H](Cn2c(-c3ccc(-c4ccc5occc5c4)cc3)nc3cnccc32)C1`, the call in test [1] was inactive. For the same molecule, the results for the max response in test [4], in test [2] and in test [3] were -11.7%, 3.71% and 1.4%, respectively. Moreover, the Potency result in [5] is “inactive”.
As for `CC1(C)CNc2cc(NC(=O)c3cccnc3NCc3ccncc3)ccc21`, the Potency in test [6] is 5.8 µM (active); in test [3], 10.3 µM (active). Further, the max response in [6] was -29.2%; in test [2], 3.54% and 4.82%; in test [3] it was -1.33%. Besides, the molecule was classed as inactive in [4] and in [7]. In addition, the Potency entry in test [5] was “inactive”.
In the case of `Cn1cnc2c(F)c(Nc3ccc(Br)cc3Cl)c(C(=O)NOCCO)cc21`, the Potency in test [6] was 1.32 µM (active); in test [4] it was 1.48 µM (active); in test [2] it was 9.35 µM (active); in test [3], 4.18 µM (active). Moreover, the max response in test [6] was -14.9%; in test [2], -17.4% and -1.76%.
Regarding `COc1ccccc1[C@H](c1cccc2ccccc12)[C@@](C)(C#N)C(=O)N1CCC(c2cccc(C(F)(F)F)c2)CC1`, the Potency in [1] was 26.4 µM (active); in test [6], 13.2 µM (active). Also, in test [5], the Potency entry is “inactive”.
As for `Nc1ncnc2nc(-c3ccc(N4CCOCC4)nc3)cc(-c3cccc(Br)c3)c12`, the max response was 0.286% in test [1], 3.01% in test [4] and 1.04% in test [3]. In test [2], the call was inactive. The Potency result in test [5] is “inactive”.
With `NC(=O)c1ccc(-c2nc(-c3ccc4c(c3)OCO4)c(-c3ccccn3)[nH]2)cc1`, the max response in [1] was 3.54%; in test [2] it was -0.83%; in test [3] it was -25.4%. Besides, the result in test [4] and in test [7] was inactive. Also, the Potency result in test [5] is “inactive”.
With `Cc1ccccc1C(C(=O)NC1CCCC1)N(C(=O)Cn1cnc2ccccc21)c1cccc(F)c1` (stereo not drawn), the figures for the max response in test [1] and in test [2] were 1.73% and 7.7%, respectively. Further, the molecule was called inactive in test [4], in [3] and in test [7]. The Potency entry in test [5] was “inactive”.
As for `Cc1cc2c(F)c(Oc3ncnn4cc(OC[C@@H](C)O)c(C)c34)ccc2[nH]1`, the max response in test [1] was -47.3%. Besides, the Potency in test [6] was 3.72 µM (active). Also, the Potency result in test [5] was “inactive”.
For `C[C@]12CCC(=O)C=C1CC[C@@H]1[C@@H]2[C@@H](O)C[C@@]2(C)[C@H]1CC[C@]2(O)C(=O)CO`, the max response is 3.48% in [1], -3.59% in test [6] and 1.04% in [3]. In addition, the Potency result in test [5] was “inactive”.
Consider `Cc1cc([C@@H](C)Nc2ccccc2C(=O)O)c2nc(N3CCOCC3)cc(=O)n2c1`, for which the Potency is 3.82 µM (active) in test [1], 19.1 µM (active) in test [6] and 12.1 µM (active) in test [3]. Moreover, the Potency entry in [5] was “inactive”.
For `COc1c(Cl)cc2c([nH]c3cnccc32)c1NC(=O)c1cccnc1C`, the molecule was classed as inactive in [1], in [4], in test [2] and in test [7]. Moreover, the max response in [2] was 9.41%; in test [3] it was -6% and -16.3%. Further, in [5], the Potency entry was “inactive”.
Consider `COc1ccc2c3n(c(=NC(=O)c4cccnc4)nc2c1OC)CCN3`, for which the max response was -15.5% in test [1] and -17.8% in test [2]. Besides, in test [4], the Potency was 10.5 µM (active). Moreover, the Potency entry in test [5] is “inactive”.
For the molecule `O=S(=O)(N=Cc1c(O)ccc2ccccc12)c1cccs1`, the max response in [1] is -0.432%; in test [2] it was 0.0321%. Besides, the call in test [3] was inactive. For the same molecule, the Potency entry in test [5] was “inactive”.
Take `Clc1ccc(Nc2nnc(Cc3ccncc3)c3ccccc23)cc1`: the Potency in [8] is 12.6 µM (active). The max response was 1.53% and -11.9% and 0.195% in [1]; -5.86% in test [4]; -8.03% and 60.3% in test [2]; -1.18% and -1.64% in test [3]. In addition, the molecule was classed as inactive in test [4] and in test [7]. For the same molecule, the Potency entry in [5] is “inactive”.
As for `CCCCCCCc1ccc(CCc2cccc(O)c2C(=O)O)cc1`, in test [1], the max response is -0.808%. The call in test [7] was inactive. Also, the Potency result in test [5] is “inactive”.
`O=C(C=Cc1ccc(/C=C/C(=O)Nc2ccc(C3=NCCN3)cc2)cc1)Nc1ccc(C2=NCCN2)cc1`: the molecule was called inactive in test [1], in [2] and in test [3]. For the same molecule, in test [4], the max response was -9.67%. Besides, in [5], the Potency result is “inactive”.
For the molecule `Oc1cccc(-c2nc(N3CCOCC3)c3oc4ncccc4c3n2)c1`, the Potency in [1] is 0.0762 µM (active); in test [6] it was 0.171 µM (active); in test [3] it was 0.762 µM (active).
In the case of `CCc1cc(Nc2nccc(-c3c(-c4ccc(OC)c(C(=O)Nc5c(F)cccc5F)c4)nc4ccccn34)n2)c(OC)cc1N1CCC(N2CCN(S(C)(=O)=O)CC2)CC1`, the max response in [1] is -19.7%; in test [2], 5.37% and -9.54%; in test [3], -25.3%. Besides, the call in test [4] and in test [7] was inactive. Further, the Potency entry in [5] was “inactive”.
As for `CN1CCN(CCCN2c3ccccc3Sc3ccc(C(F)(F)F)cc32)CC1`, the Potency in test [9] was 4.78 µM (active); in test [6], 23.7 µM (active). Moreover, the outcome in [6], in test [4], in [2], in test [7] and in test [10] was inactive. Moreover, the max response was -7.86% in [4], -5.37% in test [2] and -0.173% in [3]. Moreover, in test [5], the Potency entry was “inactive”.
For the molecule `OC[C@H](Cc1ccccc1)Nc1nc(Oc2ccc3c(c2)CCC3)nc2c1ncn2Cc1ccc(-c2ccccc2)cc1`, the Potency in test [6] is 8.33 µM (active). Also, the result in test [4] and in [7] was inactive. Moreover, the max response in test [2] was -22.3%; in test [3] it was 1.2%. Further, the Potency entry in test [5] is “inactive”.
`CC(=O)NC(C)c1ccc(Oc2ccc(OC(C)C)cc2)cc1` (stereo not drawn): the Potency in [6] was 14.8 µM (active). Further, the max response in test [2] was 7.61%. The Potency result in test [5] was “inactive”.
Turning to `CS(=O)(=O)c1cccc(CNc2nc(Nc3ccc4c(c3)CCC(=O)N4)ncc2C(F)(F)F)c1`, the Potency in test [6] was 18.4 µM (active); in [4] it was 14.6 µM (active); in test [2] it was 18.7 µM (active); in [3], 8.2 µM (active). Besides, the Potency result in test [5] was “inactive”.
